Bioassay records (PubChem BioAssay)
HTR5A inv ctr: HTR5A inverse agonists in luminescence cell assay, primary screen, counter-screen for OPRM1-OPRD1 heterodimer inverse agonist project, full-deck HTS; 5-hydroxytryptamine receptor 5A (Homo sapiens), P47898; HTR5A cell line, inverse agonism; inhibition, % at 9.3 µM; hit rate 0.083% among 340,000; AID 504634, 2011; in the data active = inhibition mostly above about 23%, no sharp cut-off; inactive = mostly below about 18%;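 also: 0% = cells with DMSO and 100% = no-cell wells with DMSO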
HTR5A ag: HTR5A agonists in luminescence cell assay, primary screen, counter-screen for OPRM1-OPRD1 heterodimer agonist project, full-deck HTS; cell-based; AID 504692, 2011; activation, % at 9.3 µM; hit rate 0.61% among 340,000; 5-hydroxytryptamine receptor 5A (Homo sapiens), P47898; in the data active = activation mostly above about 9.5%, no sharp cut-off; inactive = mostly below about 7.6%;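 also: 0% = cells with vehicle only and 100% = reference agonist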
MOR-DOR inv ag: inverse agonists of MOR-DOR heterodimerization, primary screen, cell-based, luminescence; Mu-type opioid receptor (Homo sapiens) + Delta-type opioid receptor (Homo sapiens), …; inhibition, % at 9.3 µM; AID 504357, 2011; cell-based MOR-DOR heterodimer luminescence, inverse agonism; hit rate 0.21% among 340,000; in the data active = inhibition above about 22%, passing the limit was not always enough;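 also: 0% = cells with DMSO and 100% = wells without cells with DMSO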
Target sequence (P35372 whole entry, looked up): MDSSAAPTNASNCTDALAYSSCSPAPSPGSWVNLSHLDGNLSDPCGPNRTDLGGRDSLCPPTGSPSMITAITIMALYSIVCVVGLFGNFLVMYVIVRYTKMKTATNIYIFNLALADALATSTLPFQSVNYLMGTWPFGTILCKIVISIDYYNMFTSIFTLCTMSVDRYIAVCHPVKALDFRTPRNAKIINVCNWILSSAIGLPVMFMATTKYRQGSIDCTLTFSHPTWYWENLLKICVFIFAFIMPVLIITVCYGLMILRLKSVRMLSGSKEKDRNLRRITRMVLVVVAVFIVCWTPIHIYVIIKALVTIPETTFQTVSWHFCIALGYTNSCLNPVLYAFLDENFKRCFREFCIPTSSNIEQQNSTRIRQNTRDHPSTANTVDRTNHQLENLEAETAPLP
Target sequence (P41143 whole entry, looked up): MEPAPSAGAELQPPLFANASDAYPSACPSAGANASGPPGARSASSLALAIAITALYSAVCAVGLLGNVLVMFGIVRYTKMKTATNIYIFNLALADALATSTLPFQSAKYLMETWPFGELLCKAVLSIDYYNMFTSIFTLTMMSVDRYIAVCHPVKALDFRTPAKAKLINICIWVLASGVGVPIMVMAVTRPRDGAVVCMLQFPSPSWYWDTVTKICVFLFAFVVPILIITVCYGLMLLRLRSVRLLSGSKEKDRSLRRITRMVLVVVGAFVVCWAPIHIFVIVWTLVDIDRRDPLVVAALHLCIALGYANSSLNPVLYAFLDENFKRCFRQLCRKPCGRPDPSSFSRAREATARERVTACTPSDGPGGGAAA
OPRM1-OPRD1 ag: agonists of OPRM1-OPRD1 heterodimerization, primary screen, cell-based, luminescence; Mu-type opioid receptor (Homo sapiens) + Delta-type opioid receptor (Homo sapiens), …; cells; activation, % at 9.3 µM; hit rate 0.3% among 340,000; AID 504326, 2011;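 also: 0% = vehicle-treated cells and 100% = reference agonist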
OPRM1-D1 ag cf: agonists of MOR-DOR heterodimerization, confirmation, cell-based, luminescence | AID 504904, 2011 | shares compounds with OPRM1-OPRD1 ag | hit rate 45% among 830 | activation, % at 9.3 µM | cells, luminescence complementation;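 also: 0% = vehicle-treated cells and 100% = reference agonist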
HTR5A ag ctr2: HTR5A agonists in cells, counter-screen for OPRM1-OPRD1 heterodimer agonist project, cell-based, luminescence; shares compounds with OPRM1-OPRD1 ag; HTR5A agonist counterscreen; activation, % at 9.3 µM; hit rate 8% among 830; in the data active = activation above about 17%;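 also: 0% = vehicle-treated cells and 100% = reference agonist response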
Starred values were filed as active, the others as inactive; i = inactive; · = no result given. Only some compounds are listed: those with a hit (about 1.1% of all), similar ones and a draw of the others. Rule as the data show it, unless noted: active = activation above about 18%; inactive = the rest.

SMILES	HTR5A inv ctr	HTR5A ag	MOR-DOR inv ag	OPRM1-OPRD1 ag	OPRM1-D1 ag cf	HTR5A ag ctr2
COc1ccc(CNc2nc3nc(C)cc(C)n3n2)cc1OC	0	4	13	-3	·	·
COc1ccc(C(CNC(=O)C(Cc2ccccc2)NC(N)=O)N(C)C)cc1 (centres undefined)	-2	1	-117	23*	269*	-2
CC(C)(C)/C(O)=C(/C#N)c1nc2ccccc2[nH]1	7	-3	-1	0	·	·
CCOc1ccccc1C(=O)Nc1ccc(S(=O)(=O)Nc2cc(OC)nc(OC)n2)cc1	-1	0	11	-2	·	·
CCCN1C(=O)c2ccccc2NC1c1ccc(OC)c(CSc2ccccn2)c1 (centres undefined)	15	5	-118	22*	16	1
Cn1c2ccccc2c2nnc(NN)nc21	12	-5	-5	1	·	·
Cc1c(C(=O)N(C)C)sc2nc(-c3ccccn3)[nH]c(=O)c12	-9	3	16	-3	·	·
O=C(NCCc1ccc(Cl)cc1)C1CCC(CNc2nc(=S)[nH]c3ccccc23)CC1 (centres undefined)	3	-1	-175	33*	36*	10
COc1ccc(CNC(=O)c2ccc(Cl)c(S(=O)(=O)N3CCOCC3)c2)cc1OC	1	0	-10	2	·	·
COc1ccc(OC)c(N=Nc2c(O)c3ccccc3[nH]c2=O)c1	-56	14*	-11	2	·	·
CN(C)C(CNC(=O)c1ccc(Br)cc1)c1ccco1 (centres undefined)	-6	2	-206	43*	37*	-2
COc1ccc(C(=O)NCC(=O)NCC(c2ccco2)N(C)C)cc1OC (centres undefined)	13	-4	-2	0	·	·
CCOC(=O)Cn1cnc([N+](=O)[O-])n1	-19	7	-3	0	·	·
Cc1sc(NC(=S)NC(=O)C2CCCCC2)c(C(N)=O)c1C	-2	-1	-128	19*	21*	0
Cc1cc(C)cc(OCC(=O)Nc2nc(-c3cccnc3)cs2)c1	-6	-2	-123	18	·	·
Cc1c(C(=O)NCC(c2ccco2)N(C)C)oc2c(Cl)cccc12 (centres undefined)	-24	0	-171	32*	20*	30*
COc1cccc(C2c3[nH]c4ccccc4c3C[C@H]3C(=O)N(CCCOC(C)C)CC(=O)N23)c1 (some centres undefined)	-20	5	-87	18*	17	6
Cc1ccc(N(C)C(=O)CCS(=O)(=O)c2cc3c(cc2Cl)NC(=O)CO3)cc1	-22	7	-2	0	·	·
CC(C)(CNC(=O)c1cccs1)N1CCOCC1	5	-2	15	-4	·	·
COc1cccc(-c2cc(C(=O)Nc3ccncc3)c3ccccc3n2)c1	-29	14*	-82	15	·	·
CC(=O)c1c(CSc2ccccc2)oc2ccc(O)c(CN(C)C)c12	15	-4	12	-3	·	·
CCN(CC)CCCNc1nc2ccccc2c2[nH]c3ccc(OC)cc3c12	1	0	-16	4	·	·
c1ccc(CNc2c3ccccc3nc3ccccc23)cc1	5	-1	-122	22*	1	-2
CCCC(=O)N(c1ccc(OCC)cc1)S(=O)(=O)c1ccc2c3c(cccc13)C(=O)N2C	18	0	-4	1	·	·
Cc1ccc(-n2ccn(CC(=O)NCCc3ccccc3)c(=O)c2=O)cc1C	17	4	7	-1	·	·
O=C(C=P(c1ccccc1)(c1ccccc1)c1ccccc1)c1ccccc1-c1ccccc1C(=O)C=P(c1ccccc1)(c1ccccc1)c1ccccc1	-8	2	-242	55*	54*	-7
CN(C)C(CNC(=O)C1CC(=O)N(Cc2ccccc2)C1)c1ccccc1 (centres undefined)	5	-5	-250	46*	59*	3
CSC1=Nc2sc3c(c2C2=NCCN12)CC(C)(C)OC3	-10	4	6	-1	·	·
COc1ccc(OC)c(NC(=O)c2cc(-c3cc(Cl)ccc3O)n[nH]2)c1	-47	9	-112	19*	0	12
